Measurements from PubChem BioAssay (NCI).
Compounds without any hit were thinned out: in the full panel of roughly 79,000, 15% have a hit. Calls of active or inactive are those of the source. No stated cut-off is given here; in the data, active means growth inhibition above about 70%; inactive means the rest.

assay: NCI Yeast Anticancer Drug Screen. Data for the rad50 strain (AID 155);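 further: 0% = growth of vehicle-only cultures of the same strain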; conditions: S. cerevisiae rad50 strain growth inhibition; at 50.0 µM; active compounds read high
Method in brief: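 Yeast carrying a defined DNA repair defect were exposed to test compounds, and growth was compared with vehicle-treated controls to give percent inhibition.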

Compound | growth inhibition
COc1ccc(-c2cc(=O)c3ccc(O)cc3o2)cc1 | 7.55% (inactive)
CCOC(=O)NC(C)(C)CN(C(=O)OCC)c1ccccc1 | -31.4% (inactive)
COc1ccc2c(c1C)CN1CCc3cc4c(cc3C1=C2)OCO4 | 23.1% (inactive)
CCOC(=O)c1sc(N)nc1-c1ccccc1 | 10.7% (inactive)
COc1cc(-c2cc(=O)c3ccc(O)cc3o2)cc(OC)c1OC | 10.1% (inactive)
CC1(O)CC2CC1C(C(=O)O)C2C(=O)O (centres undefined) | -0.85% (inactive)
NS(=O)(=O)c1ccc(NC(=O)/C=C/C(=O)O)cc1 | -11.9% (inactive)
COc1ccc(-c2cc(=O)c3c(C)cc(O)cc3o2)cc1 | -9.4% (inactive)
N#C/C(=C/c1ccc(O)c(O)c1)C(N)=O | 23.6% (inactive)
Fc1ccccc1Nc1n[nH]c(=S)s1 | 55.9% (inactive)
CCOc1ccc(NC(=O)C2CCC(C)(C(=O)O)C2(C)C)cc1 (centres undefined) | -3.45% (inactive)
CCn1c(C)nc2cc(S(=O)(=O)CS(C)(=O)=O)ccc21 | 17% (inactive)
CC1CC(C)(C)N=C(Cc2ccccc2)O1 (centres undefined) | -26.6% (inactive)
COC(=O)c1ccc2oc(=O)cc(C)c2c1O | -7.6% (inactive)
CCCCCCCCCCCCOc1ccccc1 | 6.15% (inactive)
CC(O)Cn1cnc2c1c(=O)n(C)c(=O)n2C (centres undefined) | -40.1% (inactive)
CCn1c(C)[n+](CC)c2ccc(C(F)(F)F)cc21 | -6.4% (inactive)
C=CN1C(=O)N(C=C)C(C)(CC(C)C)C1=O (centres undefined) | 3.6% (inactive)
N#C/C(=C\c1ccc(-c2ccccc2)cc1)C(N)=O | 32% (inactive)

Compound | growth inhibition
N#[N+]c1ccc2c(S(=O)(=O)O)cccc2c1O | -17.9% (inactive)
Cc1ccccc1NC(=S)Nc1ccccn1 | 22% (inactive)
CCCCCCCCCCCCOc1ccc(C)cc1 | 5.45% (inactive)
CCCN(CCC)CCC(=O)OCC | -18.2% (inactive)
NC(=O)NC(CCCN=C(N)N)C(=O)O (centres undefined) | -21.4% (inactive)
COc1ccc(CNc2ccccn2)cc1 | 10.9% (inactive)
Cc1ccc2c(c1)=N/C(=N\c1nc(O)c(O)[nH]1)N=2 | 7.4% (inactive)
CN1C(=S)c2ccccc2S1(=O)=O | -6.6% (inactive)
CC12CC3(C)CC(C)(C1)CC(C(Cl)C(=O)O)(C2)C3 (centres undefined) | 50.7% (inactive)
CCN(CC)c1ccc(N=Cc2ccccc2S(=O)(=O)O)cc1 | 0.9% (inactive)
COC(=O)C(C)CN1CC(C)OC(C)C1 (centres undefined) | -25.2% (inactive)
COc1cc(/C=N/N2C(=O)c3ccccc3C2=O)ccc1O | 26.8% (inactive)
COc1cc(/C=C2/SC(=S)NC2=O)cc(OC)c1OC | 16.8% (inactive)
COc1ccc(-c2cc(=O)c3c(ccc4ccccc43)o2)cc1 | 21.6% (inactive)
CCCCCCCCCCCCCCCCOc1ccc(C)cc1 | -14.3% (inactive)
O=C1c2ccccc2C(=O)N1/N=C/c1cc(Cl)cc(Cl)c1O | 0.95% (inactive)
Cc1ccc(Cl)cc1NCN1C(=O)c2ccccc2C1=O | 1.35% (inactive)
CCOC(=O)CC(=O)c1ccc(C)cc1 | -13.6% (inactive)

assay: NCI Yeast Anticancer Drug Screen. Data for the mec2-1 strain (AID 157); conditions: S. cerevisiae mec2-1 strain, at 50.0 µM, active compounds read high
Method in brief: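 Strain: mec2-1 (DNA repair/cell cycle alteration). Compound exposure, then growth measured; inhibition expressed relative to vehicle.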

Compound | growth inhibition
COc1ccc(-c2cc(=O)c3ccc(O)cc3o2)cc1 | -13.3% (inactive)
CCOC(=O)NC(C)(C)CN(C(=O)OCC)c1ccccc1 | -39.6% (inactive)
COc1ccc2c(c1C)CN1CCc3cc4c(cc3C1=C2)OCO4 | 17.4% (inactive)
CCOC(=O)c1sc(N)nc1-c1ccccc1 | 4% (inactive)
COc1cc(-c2cc(=O)c3ccc(O)cc3o2)cc(OC)c1OC | -32.4% (inactive)
CC1(O)CC2CC1C(C(=O)O)C2C(=O)O (centres undefined) | -27.6% (inactive)
NS(=O)(=O)c1ccc(NC(=O)/C=C/C(=O)O)cc1 | -10.4% (inactive)
COc1ccc(-c2cc(=O)c3c(C)cc(O)cc3o2)cc1 | -16.1% (inactive)
N#C/C(=C/c1ccc(O)c(O)c1)C(N)=O | -4.15% (inactive)
Fc1ccccc1Nc1n[nH]c(=S)s1 | 56.7% (inactive)
CCOc1ccc(NC(=O)C2CCC(C)(C(=O)O)C2(C)C)cc1 (centres undefined) | 0.35% (inactive)
CCn1c(C)nc2cc(S(=O)(=O)CS(C)(=O)=O)ccc21 | -12.8% (inactive)
CC1CC(C)(C)N=C(Cc2ccccc2)O1 (centres undefined) | -11.6% (inactive)
COC(=O)c1ccc2oc(=O)cc(C)c2c1O | -7.75% (inactive)
CCCCCCCCCCCCOc1ccccc1 | -14.3% (inactive)
CC(O)Cn1cnc2c1c(=O)n(C)c(=O)n2C (centres undefined) | -42.8% (inactive)
CCn1c(C)[n+](CC)c2ccc(C(F)(F)F)cc21 | -10.7% (inactive)
C=CN1C(=O)N(C=C)C(C)(CC(C)C)C1=O (centres undefined) | -5.55% (inactive)
N#C/C(=C\c1ccc(-c2ccccc2)cc1)C(N)=O | 8.6% (inactive)

Compound | growth inhibition
N#[N+]c1ccc2c(S(=O)(=O)O)cccc2c1O | -16.2% (inactive)
Cc1ccccc1NC(=S)Nc1ccccn1 | -0.3% (inactive)
CCCCCCCCCCCCOc1ccc(C)cc1 | -25% (inactive)
CCCN(CCC)CCC(=O)OCC | -29.2% (inactive)
NC(=O)NC(CCCN=C(N)N)C(=O)O (centres undefined) | -36.3% (inactive)
COc1ccc(CNc2ccccn2)cc1 | 13.5% (inactive)
Cc1ccc2c(c1)=N/C(=N\c1nc(O)c(O)[nH]1)N=2 | -15.3% (inactive)
CN1C(=S)c2ccccc2S1(=O)=O | -14.4% (inactive)
CC12CC3(C)CC(C)(C1)CC(C(Cl)C(=O)O)(C2)C3 (centres undefined) | 22.8% (inactive)
CCN(CC)c1ccc(N=Cc2ccccc2S(=O)(=O)O)cc1 | -11.4% (inactive)
COC(=O)C(C)CN1CC(C)OC(C)C1 (centres undefined) | -26.2% (inactive)
COc1cc(/C=N/N2C(=O)c3ccccc3C2=O)ccc1O | 8.1% (inactive)
COc1cc(/C=C2/SC(=S)NC2=O)cc(OC)c1OC | -1.4% (inactive)
COc1ccc(-c2cc(=O)c3c(ccc4ccccc43)o2)cc1 | 3.4% (inactive)
CCCCCCCCCCCCCCCCOc1ccc(C)cc1 | -29.5% (inactive)
O=C1c2ccccc2C(=O)N1/N=C/c1cc(Cl)cc(Cl)c1O | -17.4% (inactive)
Cc1ccc(Cl)cc1NCN1C(=O)c2ccccc2C1=O | -2.4% (inactive)
CCOC(=O)CC(=O)c1ccc(C)cc1 | -3.45% (inactive)
